Assay [1] in a line: NCI Yeast Anticancer Drug Screen. Data for the rad50 strain (AID 155).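 Further: 0% = growth of vehicle-only cultures of the same strain.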 The settings on record: S. cerevisiae rad50 strain growth inhibition, hits give high values. The method in brief: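 Yeast carrying a defined DNA repair defect were exposed to test compounds, and growth was compared with vehicle-treated controls to give percent inhibition.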
Assay [2] can be described thus: NCI Yeast Anticancer Drug Screen. Data for the mec2-1 strain (AID 157). The settings on record: S. cerevisiae mec2-1 strain, hits give high values. The method in brief: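 Vehicle-treated cultures served as reference for growth inhibition of compound-exposed mec2-1 yeast.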
Assay [3] is described as follows: NCI Yeast Anticancer Drug Screen. Data for the sgs1 mgt1 strain (AID 161).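 Further: 0% = growth of cultures given vehicle only.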 The settings on record: S. cerevisiae sgs1 mgt1 strain, hits give high values. The method in brief:
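Genetically altered yeast, compound exposure, growth inhibition relative to vehicle.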

Assay [4] in a line: NCI Yeast Anticancer Drug Screen. Data for the cln2 rad14 strain (AID 165).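 Further: 0% = growth equal to vehicle treated cultures.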 The settings on record: S. cerevisiae cln2 rad14 strain, hits give high values. The method in brief:
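Each compound was tested on cln2 rad14 yeast. Inhibition of growth was calculated against vehicle-exposed controls.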

Assay [5] can be described thus: NCI Yeast Anticancer Drug Screen. Data for the bub3 strain (AID 167). The settings on record: S. cerevisiae bub3 mutant strain, hits give high values. The method, boiled down: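 Compounds were applied to a genetically altered yeast strain carrying a cell-cycle control defect. Growth inhibition was scored against vehicle-treated controls.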
The nature of assay [6]: NCI Yeast Anticancer Drug Screen. Data for the mlh1 rad18 strain (AID 175). The settings on record: S. cerevisiae mlh1 rad18 strain growth inhibition, hits give high values. The method, boiled down:
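Vehicle-treated cultures served as the reference for growth inhibition in a yeast strain carrying DNA damage repair alterations exposed to each compound.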

The mark [7] stands for this setting: at 5.0 µM (retest, dose inferred, filed as 0.5).
[8] abbreviates: at 50.0 µM (retest, dose inferred, filed as 5.0).

SMILES strings stand for the structures. This is part of a sample that, as a whole, favours compounds with a hit. Of some 79,000 tested, about 15% had one in any assay. A number with no mark means an inactive call. Calls of active or inactive are those of the source. No stated cut-off is given here; in the data, active means growth inhibition above about 70%; inactive means the rest.

On to `CC(=O)Nc1ccc(-c2nnc(SCC(=O)Nc3ccc(Cl)cc3Cl)o2)cc1`, for which the growth inhibition was 1% in assay [1] (setting [7]); 30% in assay [1] (setting [8]); 89.4% (active) in assay [1] (at 50.0 µM); -4% in assay [2] (setting [7]); 10% in assay [2] (setting [8]); 97.4% (active) in assay [2] (at 50.0 µM). Also, the growth inhibition in assay [3] (setting [7]) was 2%; in assay [3] (setting [8]) it was 8%; in assay [3] (at 50.0 µM), 94.9% (active); in assay [4] (setting [7]) it was 8%; in assay [4] (setting [8]) it was 29%; in assay [4] (at 50.0 µM), 86.4% (active). For the same molecule, the growth inhibition is -3% in assay [5] (setting [7]); 22% in assay [5] (setting [8]); 97.7% (active) in assay [5] (at 50.0 µM); 7% in assay [6] (setting [7]); 28% in assay [6] (setting [8]); 94.7% (active) in assay [6] (at 50.0 µM).
For `C(=Nc1ccccc1)c1cn(Cc2ccccc2)c2ccccc12`, the growth inhibition in assay [1] (setting [7]) was 90% (active); in assay [1] (setting [8]) it was 95% (active); in assay [1] (at 50.0 µM) it was 83.1% (active); in assay [2] (setting [7]) it was 99% (active); in assay [2] (setting [8]), 99% (active); in assay [2] (at 50.0 µM) it was -10.2%. Besides, the growth inhibition in assay [3] (setting [7]) was 99% (active); in assay [3] (setting [8]) it was 99% (active); in assay [3] (at 50.0 µM), 64.7%; in assay [4] (setting [7]), 100% (active); in assay [4] (setting [8]), 99% (active); in assay [4] (at 50.0 µM), -12.6%. The growth inhibition in assay [5] (setting [7]) is 99% (active); in assay [5] (setting [8]), 99% (active); in assay [5] (at 50.0 µM), 11.6%; in assay [6] (setting [7]) it was 99% (active); in assay [6] (setting [8]), 97% (active); in assay [6] (at 50.0 µM), 36.9%.
As to `O=C(CS)Nc1ccccc1`, the growth inhibition in assay [1] (setting [7]) was 13%; in assay [1] (setting [8]), 89% (active); in assay [1] (at 50.0 µM) it was 65.4%; in assay [2] (setting [7]), 18%; in assay [2] (setting [8]), 91% (active); in assay [2] (at 50.0 µM) it was 57.2%. Moreover, the growth inhibition in assay [3] (setting [7]) is 14%; in assay [3] (setting [8]) it was 93% (active); in assay [3] (at 50.0 µM), 61.1%; in assay [4] (setting [7]) it was 9%; in assay [4] (setting [8]), 87% (active); in assay [4] (at 50.0 µM), 47.5%. Moreover, the growth inhibition in assay [5] (setting [7]) is 3%; in assay [5] (setting [8]), 84% (active); in assay [5] (at 50.0 µM), 56.2%; in assay [6] (setting [7]), 16%; in assay [6] (setting [8]), 95% (active); in assay [6] (at 50.0 µM), 84.1% (active).
For the molecule `O=C(OCC1CCCO1)N(c1ccccc1)c1ccccc1` (centres undefined), the growth inhibition in assay [1] (setting [7]) was 12%; in assay [1] (setting [8]) it was -5%; in assay [1] (at 50.0 µM), 23.1%; in assay [2] (setting [7]), 15%; in assay [2] (setting [8]), 21%; in assay [2] (at 50.0 µM), 24.3%. Further, the growth inhibition was 18% in assay [3] (setting [7]); 20% in assay [3] (setting [8]); 46.9% in assay [3] (at 50.0 µM); 30% in assay [4] (setting [7]); 21% in assay [4] (setting [8]); -11.4% in assay [4] (at 50.0 µM). The growth inhibition in assay [5] (setting [7]) was 0%; in assay [5] (setting [8]), 16%; in assay [5] (at 50.0 µM), 2%; in assay [6] (setting [7]), 16%; in assay [6] (setting [8]) it was 40%; in assay [6] (at 50.0 µM), 37.7%.
For `C=Cc1cc(N=Nc2ccc([N+](=O)[O-])cc2)ccc1N(C)C`, the growth inhibition is 6% in assay [1] (setting [7]); 12% in assay [1] (setting [8]); 48% in assay [1] (at 50.0 µM); -1% in assay [2] (setting [7]); -2% in assay [2] (setting [8]); 4.2% in assay [2] (at 50.0 µM). Besides, the growth inhibition is 3% in assay [3] (setting [7]); 25% in assay [3] (setting [8]); 4.6% in assay [3] (at 50.0 µM); -2% in assay [4] (setting [7]); -15% in assay [4] (setting [8]); -25.9% in assay [4] (at 50.0 µM). The growth inhibition in assay [5] (setting [7]) is 2%; in assay [5] (setting [8]), 6%; in assay [5] (at 50.0 µM), 2.55%; in assay [6] (setting [7]) it was -9%; in assay [6] (setting [8]), -12%; in assay [6] (at 50.0 µM), 47.7%.
As for `COC1/C=C\OC2(C)Oc3c(C)c(O)c4c(O)c(c5[nH]c(-c6ccccc6)nc5c4c3C2=O)NC(=O)/C(C)=C\C=C\C(C)C(O)C(C)C(O)C(C)C(OC(C)=O)C1C` (centres undefined), the growth inhibition was 29% in assay [1] (setting [7]); 84% (active) in assay [1] (setting [8]); 88.5% (active) in assay [1] (at 50.0 µM); 30% in assay [2] (setting [7]); 94% (active) in assay [2] (setting [8]); 91.1% (active) in assay [2] (at 50.0 µM). Further, the growth inhibition in assay [3] (setting [7]) was 20%; in assay [3] (setting [8]) it was 88% (active); in assay [3] (at 50.0 µM), 91.7% (active); in assay [4] (setting [7]), 44%; in assay [4] (setting [8]), 91% (active); in assay [4] (at 50.0 µM), 88.6% (active). Moreover, the growth inhibition in assay [5] (setting [7]) was 14%; in assay [5] (setting [8]) it was 89% (active); in assay [5] (at 50.0 µM), 88.6% (active); in assay [6] (setting [7]), 19%; in assay [6] (setting [8]), 94% (active); in assay [6] (at 50.0 µM), 90% (active).
Regarding `CN(C)CC(CN(C)C)C(=O)c1ccc2c(c1)OCO2`, the growth inhibition in assay [1] (setting [7]) is -8%; in assay [1] (setting [8]) it was -30%; in assay [1] (at 50.0 µM), 84.7% (active); in assay [2] (setting [7]) it was -15%; in assay [2] (setting [8]), -13%; in assay [2] (at 50.0 µM), 87% (active). The growth inhibition in assay [3] (setting [7]) is -10%; in assay [3] (setting [8]) it was -20%; in assay [3] (at 50.0 µM) it was 92.6% (active); in assay [4] (setting [7]), -6%; in assay [4] (setting [8]), -8%; in assay [4] (at 50.0 µM) it was 58.1%. Also, the growth inhibition was -5% in assay [5] (setting [7]); 25% in assay [5] (setting [8]); 58.6% in assay [5] (at 50.0 µM); 0% in assay [6] (setting [7]); -20% in assay [6] (setting [8]); 93% (active) in assay [6] (at 50.0 µM).
Regarding `CC(CN(C)C)C(/C=C/c1ccc(F)cc1)=N\Nc1ccccc1` (centres undefined), the growth inhibition is -8% in assay [1] (setting [7]); 51% in assay [1] (setting [8]); 30.1% in assay [1] (at 50.0 µM); -11% in assay [2] (setting [7]); 1% in assay [2] (setting [8]); 12.6% in assay [2] (at 50.0 µM). Besides, the growth inhibition in assay [3] (setting [7]) was -15%; in assay [3] (setting [8]), 13%; in assay [3] (at 50.0 µM), 42.6%; in assay [4] (setting [7]), 5%; in assay [4] (setting [8]), 46%; in assay [4] (at 50.0 µM), 3.65%. Moreover, the growth inhibition in assay [5] (setting [7]) is -1%; in assay [5] (setting [8]) it was 39%; in assay [5] (at 50.0 µM), 15.9%; in assay [6] (setting [7]) it was 0%; in assay [6] (setting [8]) it was 29%; in assay [6] (at 50.0 µM), 75.7% (active).

Source of the values: PubChem BioAssay (NCI).
